Experimental data as given in PubChem BioAssay (Tox21).
Results filed as inconclusive are left out. Calls of active or inactive are those of the source. Calls follow the shape of the dose curve; as a rule, active = well fitted curve in the direction sought with a large enough effect in the repeat runs; inconclusive = weak or mixed curves; inactive = no such curve, though single readings can be large; an effect the other way counts as inactive or inconclusive.

Legend:
[1] = qHTS RealTime-Glo MT Cell Viability Assay in HEK293 cells - 32 hour (AID 1224868); also: top concentration of the series differs between compounds; nearly all actives have a fitted effect of over 50% in size
Summary of the method: (§1)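 Cells + reagent dispensed (600 cells/well, HEK293) → 5 h at 37 C/5% CO2 → 23 nL compound in DMSO pinned → 40 h at 37 C → luminescence read at 0, 8, 16, 24, 32, 40 h.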

[2] = A CellTox Green Cytotoxicity Assay to monitor cytotoxicity in HEK293 cells - 0 hour (AID 1224869); also: nearly all actives have a fitted effect of over 50% in size
Summary of the method: (§2)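 Read-out: fluorescence of a cell-impermeant cyanine dye staining DNA of dead cells, proportional to cytotoxicity. HEK293, 600 cells/well with reagent, compound (23 nL DMSO) added after 5 h; reads at 0, 8, 16, 24, 32, 40 h.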

[3] = qHTS RealTime-Glo MT Cell Viability Assay in HepG2 cells - 40 hour (AID 1224870); also: nearly all actives have a fitted effect of over 50% in size
Summary of the method: (§3)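 HepG2 cells mixed with RealTime-Glo MT reagents (NanoLuc plus cell-permeant prosubstrate) were seeded at 600 cells/well, incubated 5 h at 37 C/5% CO2, then pinned with compounds in DMSO; nonlytic luminescence tracked viability during 40 h treatment.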

[4] = qHTS RealTime-Glo MT Cell Viability Assay in HEK293 cells - 16 hour (AID 1224872); also: top concentration of the series differs between compounds; nearly all actives have a fitted effect of over 50% in size
Summary of the method: as §1

[5] = qHTS RealTime-Glo MT Cell Viability Assay in HepG2 cells - 8 hour (AID 1224873); also: nearly all actives have a fitted effect of over 55% in size
Summary of the method: as §3

[6] = qHTS RealTime-Glo MT Cell Viability Assay in HEK293 cells - 40 hour (AID 1224874); conditions: RealTime-Glo luminescence, active compounds read low; also: nearly all actives have a fitted effect of over 50% in size
Summary of the method: (§4)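 Luminescence readout at each listed time point; HEK293, 600 cells/well, RealTime-Glo MT reagent added with cells; compounds pinned (23 nL in DMSO) after 5 h at 37 C; continuous culture at 37 C.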

[7] = A CellTox Green Cytotoxicity Assay to monitor cytotoxicity in HEK293 cells - 24 hour (AID 1224875); also: series mostly up to about 77 µM; nearly all actives have a fitted effect of over 45% in size
Summary of the method: as §2

[8] = A CellTox Green Cytotoxicity Assay to monitor cytotoxicity in HepG2 cells - 16 hour (AID 1224876); also: nearly all actives have a fitted effect of over 45% in size
Summary of the method: (§5)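 HepG2, 600 cells/well premixed w/ CellTox Green; 5 h settle, 37 C/5% CO2; pintool cpd add (DMSO); 37 C, 40 h; fluorescence read at 0, 8, 16, 24, 32, 40 h.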

[9] = qHTS RealTime-Glo MT Cell Viability Assay in HepG2 cells - 32 hour (AID 1224877); also: nearly all actives have a fitted effect of over 55% in size
Summary of the method: (§6)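 Real-time, nonlytic viability: 600 HepG2 cells/well mixed with NanoLuc enzyme plus prosubstrate; 5 h settle, compound (DMSO) added by pintool; luminescence monitored over 40 h at 37 C.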

[10] = A CellTox Green Cytotoxicity Assay to monitor cytotoxicity in HepG2 cells - 24 hour (AID 1224878); also: nearly all actives have a fitted effect of over 45% in size
Summary of the method: as §5

[11] = A CellTox Green Cytotoxicity Assay to monitor cytotoxicity in HepG2 cells - 40 hour (AID 1224879); also: nearly all actives have a fitted effect of over 40% in size
Summary of the method: as §5

[12] = qHTS RealTime-Glo MT Cell Viability Assay in HEK293 cells - 0 hour (AID 1224880); also: top concentration of the series differs between compounds; nearly all actives have a fitted effect of over 45% in size
Summary of the method: as §4

[13] = A CellTox Green Cytotoxicity Assay to monitor cytotoxicity in HEK293 cells - 32 hour (AID 1224881); also: nearly all actives have a fitted effect of over 40% in size
Summary of the method: as §2

[14] = A CellTox Green Cytotoxicity Assay to monitor cytotoxicity in HepG2 cells - 32 hour (AID 1224883); also: nearly all actives have a fitted effect of over 50% in size; also: potency is read from the fitted curve at half-maximal effect
Summary of the method: as §5

[15] = A CellTox Green Cytotoxicity Assay to monitor cytotoxicity in HEK293 cells - 8 hour (AID 1224884); also: nearly all actives have a fitted effect of over 35% in size
Summary of the method: as §2

[16] = qHTS RealTime-Glo MT Cell Viability Assay in HepG2 cells - 16 hour (AID 1224885); also: nearly all actives have a fitted effect of over 50% in size
Summary of the method: as §6

[17] = qHTS RealTime-Glo MT Cell Viability Assay in HEK293 cells - 24 hour (AID 1224886)
Summary of the method: as §1

[18] = qHTS RealTime-Glo MT Cell Viability Assay in HEK293 cells - 8 hour (AID 1224887)
Summary of the method: as §4

[19] = A CellTox Green Cytotoxicity Assay to monitor cytotoxicity in HepG2 cells - 0 hour (AID 1224882); also: nearly all actives have a fitted effect of over 35% in size
Summary of the method: as §5

[20] = A CellTox Green Cytotoxicity Assay to monitor cytotoxicity in HEK293 cells - 40 hour (AID 1224871); also: nearly all actives have a fitted effect of over 45% in size
Summary of the method: as §2
% is scaled to controls: 0 for no effect and ±100 for the full control effect.

C=CC(C)(CCC=C(C)C)OC(=O)C(C)C (centres undefined)
inactive: outcome [1] | outcome [2] | outcome [3] | outcome [4] | outcome [5] | max response [6] 0.514% | Potency [7] | Potency [8] | outcome [9] | Potency [10] | Potency [11] | Potency [12] | Potency [13] | Potency [14] | Potency [15] | outcome [16] | outcome [17] | outcome [18]

CCCCCCCCS(=O)(=O)O
inactive: outcome [1] | outcome [2] | outcome [3] | outcome [4] | outcome [5] | Potency [7] | Potency [8] | outcome [9] | Potency [10] | Potency [11] | Potency [12] | Potency [13] | Potency [19] | Potency [14] | Potency [15] | outcome [16] | outcome [17] | outcome [18]

CCCc1ncc(C(=O)O)s1
inactive: outcome [1] | outcome [2] | outcome [3] | outcome [4] | outcome [5] | max response [6] 0.25% | Potency [7] | outcome [9] | Potency [10] | Potency [11] | Potency [12] | Potency [13] | Potency [19] | Potency [14] | Potency [15] | outcome [16] | outcome [17] | outcome [18]

Cc1ccccc1C#N
inactive: outcome [1] | outcome [2] | outcome [3] | outcome [4] | outcome [5] | max response [6] 7.55% | Potency [7] | Potency [8] | outcome [9] | Potency [10] | Potency [11] | Potency [12] | Potency [13] | Potency [19] | Potency [15] | outcome [16] | outcome [17] | outcome [18]

C[Si](C)(C)O[Si](O)(O)O
inactive: outcome [1] | outcome [2] | outcome [3] | outcome [4] | outcome [5] | max response [6] 0.476% | Potency [7] | Potency [8] | outcome [9] | Potency [10] | Potency [11] | Potency [12] | Potency [19] | Potency [15] | outcome [16] | outcome [17] | outcome [18]

NC[C@H]1O[C@H](O[C@H]2[C@H](O)[C@@H](O[C@H]3O[C@H](CO)[C@@H](O)[C@H](N)[C@H]3O)[C@H](N)C[C@@H]2N)[C@H](N)[C@@H](O)[C@@H]1O
inactive: activity change, negative = cytotoxic [1] 4.09% [at 15.8 µM] | cytotoxicity [2] -1.07% [at 15.8 µM] | activity change, negative = cytotoxic [3] 0.593% [at 15.8 µM] | activity change, negative = cytotoxicity [4] 6.75% [at 15.8 µM] | max response [6] 5.23% | activity change [7] 0.657% [at 15.8 µM, active compounds read high] | activity change, negative = cytotoxic [9] 3.63% [at 15.8 µM] | cytotoxicity [10] -0.281% [at 15.8 µM] | cytotoxicity increase [11] -4.11% [at 15.8 µM] | activity change, negative = cytotoxicity [12] -0.44% [at 15.8 µM] | cytotoxicity increase [13] -0.0128% [at 15.8 µM] | cytotoxicity [19] 1.75% [at 15.8 µM] | cytotoxicity increase [15] 1.34% [at 15.8 µM] | activity change, negative = cytotoxic [16] 3.1% [at 15.8 µM] | activity change, negative = cytotoxicity [17] 5.12% [at 15.8 µM] | activity change, negative = cytotoxicity [18] 14.7% [at 15.8 µM]

CC(C)(C)c1ccc(N)cc1
active: Potency [14] 61.7 µM
inactive: outcome [1] | outcome [2] | outcome [3] | outcome [5] | max response [6] -2.84% | Potency [7] | outcome [9] | Potency [12] | Potency [13] | Potency [19] | Potency [15] | outcome [16] | outcome [17] | outcome [18]

NCC1CCC(C(=O)Oc2ccc(CCC(=O)O)cc2)CC1 (centres undefined)
inactive: outcome [1] | outcome [2] | Potency [20] | outcome [4] | outcome [5] | max response [6] 8.81% | Potency [7] | Potency [8] | outcome [9] | Potency [10] | Potency [11] | Potency [12] | Potency [13] | Potency [19] | Potency [14] | Potency [15] | outcome [16] | outcome [17] | outcome [18]

CC(O)CCCCn1c(=O)c2c(ncn2C)n(C)c1=O (centres undefined)
inactive: outcome [1] | outcome [2] | Potency [20] | outcome [4] | outcome [5] | max response [6] 0.953% | Potency [7] | Potency [8] | outcome [9] | Potency [10] | Potency [11] | Potency [12] | Potency [13] | Potency [19] | Potency [15] | outcome [16] | outcome [17] | outcome [18]

CCOCCOCCOC(C)=O
inactive: outcome [1] | outcome [2] | outcome [3] | max response [6] 7.47% | Potency [7] | Potency [8] | outcome [9] | Potency [10] | Potency [12] | Potency [13] | Potency [19] | Potency [14] | Potency [15] | outcome [16] | outcome [17] | outcome [18]

C[C@@H]1CC[C@@]2(OC1)O[C@H]1C[C@H]3[C@@H]4CC[C@H]5C[C@@H](O)CC[C@]5(C)[C@H]4CC(=O)[C@]3(C)[C@H]1[C@@H]2C
inactive: activity change, negative = cytotoxic [1] -2.31% [at 6.97 µM] | cytotoxicity [2] -2.97% [at 6.97 µM] | cytotoxicity increase [20] -2.28% [at 6.97 µM] | activity change, negative = cytotoxicity [4] -0.344% [at 6.97 µM] | viability change, negative = cytotoxic [5] 1.5% [at 6.97 µM] | max response [6] -0.328% | activity change [7] -2.49% [at 6.97 µM, active compounds read high] | cytotoxicity increase [8] -10% [at 6.97 µM] | activity change, negative = cytotoxic [9] 1.67% [at 6.97 µM] | cytotoxicity [10] -7.96% [at 6.97 µM] | cytotoxicity increase [11] -2.78% [at 6.97 µM] | activity change, negative = cytotoxicity [12] 0.253% [at 6.97 µM] | cytotoxicity increase [13] -0.706% [at 6.97 µM] | cytotoxicity [19] 2.51% [at 6.97 µM] | cytotoxicity increase [14] -3.63% [at 6.97 µM] | cytotoxicity increase [15] -0.568% [at 6.97 µM] | activity change, negative = cytotoxic [16] 0.914% [at 6.97 µM] | activity change, negative = cytotoxicity [17] -0.905% [at 6.97 µM] | activity change, negative = cytotoxicity [18] 2.92% [at 6.97 µM]

C[C@@H]1NC(=O)[C@@H](N)CNC(=O)[C@H](C2CCNC(N)=N2)NC(=O)/C(=C/NC(N)=O)NC(=O)[C@H](CNC(=O)C[C@@H](N)CCCN)NC1=O (some centres undefined)
inactive: activity change, negative = cytotoxic [1] 0.857% [at 0.29 µM] | cytotoxicity [2] 0.414% [at 0.29 µM] | activity change, negative = cytotoxic [3] 3.51% [at 0.29 µM] | activity change, negative = cytotoxicity [4] 0.93% [at 0.29 µM] | viability change, negative = cytotoxic [5] 3.98% [at 0.29 µM] | max response [6] 0.0952% | activity change [7] 19.3% [at 0.29 µM, active compounds read high] | cytotoxicity increase [8] -2.83% [at 0.29 µM] | activity change, negative = cytotoxic [9] 3.72% [at 0.29 µM] | cytotoxicity [10] -1.91% [at 0.29 µM] | activity change, negative = cytotoxicity [12] -3.01% [at 0.29 µM] | cytotoxicity increase [13] 19.4% [at 0.29 µM] | cytotoxicity increase [14] -3.17% [at 0.29 µM] | cytotoxicity increase [15] 6.36% [at 0.29 µM] | activity change, negative = cytotoxic [16] 5.82% [at 0.29 µM] | activity change, negative = cytotoxicity [17] 0.653% [at 0.29 µM] | activity change, negative = cytotoxicity [18] 0.186% [at 0.29 µM]
